From PubChem BioAssay
Sampled rows, rich in hits. Any-hit rate of the full collection: about 7.8%.
HCV inh – qHTS Assay for Inhibitors of Hepatitis C Virus (HCV); Huh7.5.1 HCVcc-Cre infection, luciferase reporter, 44 h; Potency, µM (series often up to 41.8 µM), hits mostly inhibitors; 3.4% of 340,000 active; active means well fitted inhibition curve with a large enough effect; inconclusive means small, poorly fitted or top-dose-only effect, or another doubt; inactive means no such curve, though single readings can be large or run the other way
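Infectious HCVcc-Cre (~0.5 moi) was added to cells just after compound, with cells seeded 4 h earlier at 1,000 per well. Luciferase activity after 44 h culture reported infection; substrate was incubated 15 min at room temperature before reading.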
MARV entry inh – qHTS for inhibitors of binding or entry into cells for Marburg Virus | Marburg virus pseudotyped entry inhibition, cell reporter | Potency, µM (series often up to 37.8 µM), hits mostly inhibitors | 1.8% of 300,000 active | AID 540276, 2011; calls by dose curve; tested in HEK293 cells
Vaccinia Venus – qHTS for Stage-Specific Inhibitors of Vaccinia Orthopoxvirus: Venus Reporter Primary qHTS. Vaccinia virus Venus reporter expression, fluorescence. Potency, µM (series often up to 36.5 µM), hits mostly inhibitors. 0.46% of 330,000 active; calls by dose curve; tested in A549 cells; further: nearly all actives have a fitted effect of over 30% in size
HCMV inh – qHTS Assay for inhibitors of the human cytomegalovirus (HCMV) | activity change, negative = inhibition, % at 57.5 µM | HFF cells, HCMV-luciferase reporter, 72 h; hits give low values | 4.5% of 410,000 active; in the data active means activity change below about -60%; inconclusive means no clear call, values can overlap the other calls; inactive means above about -39%
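Steps: HFFs plated, 16 h 37C; compounds added; HCMV-luciferase added to MOI 1 PFU/cell; 72 h 37C; OneGlo reagent, 5 min room temperature; luminescence read, normalized to controls.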
VACV mCherry inh – qHTS for Stage-Specific Inhibitors of Vaccinia Orthopoxvirus: mCherry Reporter Primary qHTS; AID 720579, 2013; Potency, µM (top dose mostly 36.5 µM), actives largely listed as inhibitors; 0.63% of 310,000 active; Vaccinia virus mCherry reporter infection, fluorescence; calls by dose curve; tested in A549 cells; further: nearly all actives have a fitted effect of over 35% in size
Lassa entry inh – qHTS for Inhibitors of binding or entry into cells for Lassa Virus | 1.2% of 300,000 active | Potency, µM (top dose mostly 37.9 µM), usual class: inhibitors | Lassa virus pseudotype entry inhibition, cell reporter; calls by dose curve; tested in HEK293 cells; further: nearly all actives have a fitted effect of over 50% in size
A number is an active result; n = inactive; u = inconclusive; x = not tested or not shown; [ ] = another dose, or the depositor's remark.

SMILES | HCV inh | MARV entry inh | Vaccinia Venus | HCMV inh | VACV mCherry inh | Lassa entry inh
O=C(Cn1c(-c2ccccc2)c[n+]2ccsc12)c1ccc([N+](=O)[O-])cc1 | 10µM | u | x | -99.5 | x | n
Cc1ccc2oc(-c3ccc(NC(=O)c4ccc5c(c4)OCO5)cc3)nc2c1 | u | n | x | n | x | n
Cc1ccc(NC(=O)CSc2nnc(COc3ccc(Cl)cc3)o2)cc1 | x | n | n | n | n | n
C=CCNC(=S)/N=c1/ccccn1CCC | n | n | x | -107.1 | x | x
Cc1ccnc(NCc2cc(Cl)cc(Cl)c2O)c1 | x | x | n | n | n | x
COc1ccc2[nH]c(C)c(CN3CCCCC3)c(=O)c2c1 | n | n | n | n | n | n
CCCn1c(=N)n(CC(=O)c2ccc(OCC(=O)OC)cc2)c2ccccc21 | u | x | x | -96 | x | x
CCOC(=O)/C=c1\s/c(=C\c2c(OCC)ccc3ccccc23)c(=O)n1CC(=O)NCC1CCCO1 (stereo not drawn) | 3.5µM | u | u | n | n | u
O=C(COc1ccc(Cl)cc1Cl)Nc1ccccn1 | u | u | x | -80 | x | 0.52µM
COc1ccc(Cc2nnc(-c3ccccc3)o2)cc1 | n | n | n | n | n | n
CCOC(=O)c1cnc2ccc(OC)cc2c1NCCc1ccccc1 | x | x | n | u | n | n
CCOC(=O)C/C(=N\Nc1ncnc2ccccc12)c1ccccc1 | u | u | n | n | n | n
COC(=O)c1ccccc1NC(=O)NCc1ccc2c(c1)CCN2C(=O)c1ccccc1 | x | x | n | n | n | u
COc1ccc(-c2cc(N3CCCC3)n3ncnc3n2)cc1 | 13µM | n | n | -98 | u | n
COc1ccc(-c2nnc(SCC(=O)NC3CCCC3)nc2-c2ccc(OC)c(OC)c2)cc1OC | x | x | n | n | n | u
Cc1occc1C(=O)N/N=C/c1ccc(OCc2ccccc2)cc1 | u | x | x | n | x | x
COc1cc(CNCc2cc3cc(C)ccc3nc2-c2ccc(F)cc2)cc(OC)c1OC | x | x | n | x | n | x
Cc1ccc(CNCC(O)(c2ccccc2)c2ccc(Cl)cc2)cc1 (stereo not drawn) | u | 10µM | n | n | n | n
O=C(Nc1ccc2nn(-c3ccccc3)nc2c1)c1ccc(Br)o1 | u | u | n | -64.8 | n | u
Cc1nc2c(C(=O)NC(C)c3ccccc3)cnn2c(C)c1Cc1ccccc1 (stereo not drawn) | x | x | u | -86 | n | u
O=C(Nc1ccccc1)c1nn(-c2ccccc2)c(=O)cc1C(F)(F)F | u | n | n | n | x | n
O=C(NCc1ccccn1)c1ccc(Cl)c(S(=O)(=O)N2CCCCCC2)c1 | 11µM | u | n | n | u | n
NS(=O)(=O)c1ccc(N=Nc2c(O)[nH]c3ccc(C(=O)NCCCn4ccnc4)cc23)cc1 | x | x | x | x | x | 3.15µM
CCc1ccc(NC(=O)CSC2=Nc3ccccc3C3=NC(CCC(=O)NCc4ccco4)C(=O)N23)cc1 (stereo not drawn) | x | x | n | n | n | n
COc1cc2[nH]c(=O)n(CCCCCC(=O)N3CCN(c4cccc(C(F)(F)F)c4)CC3)c(=O)c2cc1OC | x | u | u | -70 | u | u
SMILES | HCV inh | MARV entry inh | Vaccinia Venus | HCMV inh | VACV mCherry inh | Lassa entry inh
O=C(NCCc1ccccc1)c1ccc(Cl)c(S(=O)(=O)N2CCCC2)c1 | 10µM | x | x | x | x | x
CN(C)CCC1Sc2ccccc2Oc2ccccc21 (stereo not drawn) | n | u | n | n | n | n
COc1ccc(/C=N/Nc2cc(C)nc3ccccc23)cc1 | u | u | u | -104 | u | u
CN(C)c1ccc(/C=C/c2nc3ccccc3s2)c(Cl)c1 | x | x | n | x | n | x
Cc1cccc(OCCCC(=O)N2CCCc3ccccc32)c1C | 10µM | n | x | u | x | n
CC(C)c1ccc(S(=O)(=O)c2nnn3c2nc(N2CCOCC2)c2sccc23)cc1 | x | x | n | n | n | u
Nc1ccc(-c2cc3ccccc3oc2=O)cc1 | n | u | n | u | n | 0.71µM
COc1ccccc1CNC(=O)C1CCN(S(=O)(=O)c2ccc3c(ccn3C)c2)CC1 | x | x | n | n | n | n
Cc1[nH]n(-c2ccccc2)c(=O)c1/C=N/NC(=O)c1ccccc1F | u | x | x | -94 | x | x
CCn1c(=O)c2cc(C(=O)NCCOC)sc2c2ccccc21 | 10µM | n | n | n | n | n
COc1ccccc1N(C)S(=O)(=O)c1ccc(Cl)c(C(=O)OCc2c(C)noc2C)c1 | n | u | n | n | n | 11µM
CCOc1ccc(N(CC(=O)Nc2ccccc2OC)S(=O)(=O)c2ccccc2)cc1 | u | x | x | -86.7 | x | x
COc1ccccc1-n1ccnc1SCC(=O)NC1CCCC1 | u | n | n | n | n | x
CC(=O)Nc1cccc(NS(=O)(=O)Cc2ccc(Cl)cc2)c1 | n | n | n | -66 | n | n
OCC1(CCCc2ccccc2)CCN(Cc2cnc(N3CCOCC3)s2)CC1 | u | u | n | n | n | 11.2µM
CCCCCn1c(CN2CCN(c3cc(Cl)ccc3C)CC2)nc2c1c(=O)[nH]c(=O)n2C | u | 16µM | x | u | x | u
CC(=O)N/N=C/c1c(C)[nH]n(-c2ccccc2)c1=O | n | n | n | n | n | n
O=C(c1ccccc1)c1nn(-c2ccccc2)c(=O)cc1C(F)(F)F | u | u | n | -67.0 | x | u
CCCCNC(=O)c1ccc2c(=O)n(Cc3ccc(OC)cc3)c(=O)[nH]c2c1 | x | u | n | n | n | n
COC(=O)c1ccccc1-c1cc(C)cc2c1OC(CNC(=O)c1ccn(C)n1)C2 (stereo not drawn) | x | x | n | x | n | x
CCOC(=O)c1cccc(NC(=O)CCn2c(-c3ccc(F)cc3)cc(C(=O)OCC)c2C)c1 | x | x | n | n | n | u
CC(CNC(=O)c1sc2ncccc2c1-n1cccc1)c1ccccc1 (stereo not drawn) | x | x | n | n | n | n
CCC1CN(CC(=O)NC(C)CO)Cc2cc(OC)ccc2O1 (stereo not drawn) | x | x | n | x | n | x
CC(C)(C)C(=O)Nc1ccc(N=Nc2ccccc2)cc1 | u | u | n | -62 | u | u
